# SUMO Mot1 rescue = blocks SUMOylation pathway, rescuing yeast Mot1-301 growth; S. cerevisiae Mot1-301 growth rescue, ATP luminescence, 38.5C; percent above DMSO median, 100 means doubled; growth rescue, % at 18.8 µM; 1% of 320,000 active;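 active = every valid replicate shows activation above 250% relative to neutral control wells; inactive = the rest, any valid replicate at or below 250%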
# TIM10 inh = inhibits growth of TIM10 yeast strain | 1.4% of 330,000 active | inhibition, % at 10 µM | S. cerevisiae TIM10 strain growth, BacTiter-Glo luminescence, 24 h | AID 463195;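 active = inhibition of 40% or more at the single tested concentration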;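 also: wild-type TIM10 isogenic control strain grown at permissive 25 °C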
# tim10-1 inh = growth inhibitors of tim10-1 mutant yeast; S. cerevisiae tim10-1 ts strain growth, BacTiter-Glo, 24 h; inhibition, % at 20 µM; 2.2% of 330,000 active; AID 463190;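 active = inhibition of at least 40%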;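 also: mutant grown at 25 °C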
# tim23-1 inh = inhibits growth of tim23-1 mutant yeast; S. cerevisiae tim23-1 growth, BacTiter-Glo luminescence, 24 h; inhibition, % at 20 µM; 1.3% of 330,000 active; AID 463212;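 active = growth inhibition of the mutant yeast at or above 50%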;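 also: temperature-sensitive mutant grown at 25 °C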
# PfHsp90 set2 = growth inhibition of yeast expressing Plasmodium Hsp90; S. cerevisiae expressing PfHsp90, BacTiter-Glo ATP, 48 h; yeast lacking PDR1 and PDR3 efflux regulators; inhibition, % at 9.4 µM; 0.32% of 310,000 active; AID 504621;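 active = every replicate shows inhibition above about 80%, whatever the replicate mean, limit read from the data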
# tim10-1 confirm = confirmation of tim10-1 mutant yeast growth inhibitors; S. cerevisiae tim10-1 ts strain growth, BacTiter-Glo, 24 h; AID 463213; 56% of 7,400 active; inhibition, % at 20 µM; shares compounds with tim10-1 inh;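 active = inhibition of yeast growth at or above a set limit in either of two repeat tests at 20 µM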;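 also: tim10-1 mutant grown at permissive 25 °C to find synthetic lethal compounds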
# Hits are given with their value; – = inactive; · = no result shown. Hits are enriched below; roughly 4.4% of the tested compounds scored in any of these assays.
SMILES,SUMO Mot1 rescue,TIM10 inh,tim10-1 inh,tim23-1 inh,PfHsp90 set2,tim10-1 confirm
COC(=O)c1c(-c2ccc(Br)cc2)noc1N,–,–,46.5,–,·,–
COc1ccc(CCC(=O)NNC(=O)Nc2ccccc2Cl)cc1,–,–,–,–,–,·
COc1cc(NC(=O)c2ccc(C)cc2C)ccc1NC(=O)c1cccs1,–,–,–,–,–,·
CCOc1cc(/C=C2\C(=O)N(c3nc(-c4ccc(Br)cc4)cs3)N=C2c2ccccc2)ccc1O,–,–,47,–,–,–
Clc1ccc(Cn2ncc3c(N4CCCCC4)ncnc32)c(Cl)c1,–,–,43,–,–,–
Cc1cccc(N2CCN(C(=O)C3CCN(S(=O)(=O)c4cccc5nsnc45)CC3)CC2C)c1 (centres undefined),–,–,40,–,–,–
Cc1cccc(C2=NN(c3ccccc3)[C@@H](C(=O)N3CCOC3=O)[C@@H]2C)c1,·,–,–,–,–,·
CCn1c(=O)c(CCC(=O)NCC2CCCO2)c(C)c2c(C)nn(-c3ccc(C)cc3)c21 (centres undefined),–,–,41.4,–,–,–
CCC(C)Sc1ccc([C@H]2N[C@@](C)(C(=O)OC)[C@H]3C(=O)N(C)C(=O)[C@@H]23)cc1OC (some centres undefined),–,–,–,–,–,·
COc1ccc(OCC(=O)Nc2ccc(S(=O)(=O)N3CCCCC3)cc2)cc1,–,–,44.9,–,–,51.8
CCCc1ccc(OCc2ccc(C(=O)N/N=C/c3cccnc3)o2)cc1,–,–,–,–,–,·
CC(=O)c1ccc(N2CCN(C(=O)c3cc4c(s3)CCCC4)CC2)cc1,–,–,47,–,–,–
C=COC(=O)CSc1snc(SCC(=O)OC)c1C#N,–,–,43.1,–,–,–
OCC[C@H]1C[C@H](O)[C@@H](O)[C@]2(CCCc3ccccc3O2)O1,–,–,–,–,–,·
COC(=O)c1ccc(NN=Nc2ccc(C)cc2)cc1,–,–,–,–,–,·
COc1ccc(-n2ncc(Cl)c(Cl)c2=O)cc1,·,–,–,–,·,·
CCOc1ccc(-n2c(SCC(=O)NC)nnc2-c2ccco2)cc1,–,–,–,–,–,·
CCCCS/C(=C(/C#N)C(N)=O)c1cc2c([nH]1)CCCC2,–,–,45,–,·,38
Cc1cccc(/C=C2\Sc3ccc(C(=O)N4CCCCC4)cc3N(C)C2=O)c1,–,–,45.4,–,–,–
COc1cccc(NC(=O)CN(C)C(=O)C2CC(=O)N(CCc3ccc(OC)c(OC)c3)C2)c1 (centres undefined),·,·,·,·,–,·
Cc1nc(N)sc1-c1csc(Nc2ccc(Cl)cn2)n1,–,–,57,–,–,38
Cc1ccccc1SCC(=O)Nc1cccc(C#N)c1,–,–,44,–,–,–
CCN(CC)C(=O)N1CCc2ccccc2C1CN1C(=O)c2ccccc2C1=O (centres undefined),·,–,48.3,–,–,–
CCCCc1ccc(/C=C2\C(=O)ON=C2c2ccccc2)s1,–,–,40.0,–,–,–
Cc1ccc(S(=O)(=O)N2C[C@@H]3[C@H]4CC[C@H](C4)[C@@H]3[C@@H](C)[C@@H]2c2ccco2)cc1,·,–,–,–,–,·
SMILES,SUMO Mot1 rescue,TIM10 inh,tim10-1 inh,tim23-1 inh,PfHsp90 set2,tim10-1 confirm
Fc1ccc(-c2cc(C(F)(F)C(F)F)[nH]n2)cc1,–,–,–,–,·,·
Cc1ccc(-n2nc(C)c(C(=O)Nc3cccc(C(=O)NC4CC4)c3)n2)c(C)c1,–,–,44,–,–,–
CCOc1cccc2sc(N(CCN(CC)CC)C(=O)c3ccc(S(=O)(=O)N4CCCCC4)cc3)nc12,–,–,48,–,–,–
O=C(NCc1ccco1)c1cc2nc(-c3cccs3)cc(C(F)(F)F)n2n1,–,–,42.8,–,–,–
c1ccc2c(c1)ccc1nnc(SCc3ccc4c(c3)OCO4)n12,–,–,42,–,–,–
CC(=O)c1cccc(NC(=O)C(C)OC(=O)C2CCC2)c1 (centres undefined),–,–,–,–,–,·
c1ccc(-c2ccccc2-c2nc(-c3cccnc3)no2)cc1,–,–,44.8,–,–,–
CC[C@]1(C(=O)OC)[C@H]2C(=O)N(Cc3ccccc3)C(=O)[C@H]2[C@H]2CN(C)C(=NC)N21,·,–,–,–,–,·
CCc1nonc1NC(=O)c1oc2ccc(F)cc2c1C,·,–,–,–,–,·
CC(=O)N1CCN(c2nnc(-c3ccccc3)c3ccccc23)CC1,–,–,–,–,–,·
COc1ccc(/C(C)=N/NC(=O)CNC(=O)c2ccco2)cc1,–,–,–,–,–,·
N=c1c2c(-c3ccccc3)c(-c3ccccc3)n(Cc3ccco3)c2ncn1CCCN1CCOCC1,–,–,–,–,·,·
CN(CCCC(=O)O)c1ccc(N=Nc2ccc([N+](=O)[O-])cc2)cc1,–,–,54,–,–,45
CCOc1ccc(C(=O)Nc2cnn(Cc3ccc(Cl)c(Cl)c3)c2)cc1,–,–,40.6,–,–,35.2
Cc1cccc(N2CCN(C(=O)CCCCCn3c(=S)[nH]c4ccc(N5CCOCC5)cc4c3=O)CC2)c1C,–,–,–,–,–,·
O=C(COC(=O)c1cc[n+]([O-])cc1)Nc1ccc([N+](=O)[O-])cc1C(F)(F)F,·,–,–,–,–,·
COc1ccc(OC)c(C(C)NC(=S)NC2CCCCC2)c1 (centres undefined),–,–,42,–,–,–
Clc1ccc(Cl)c2sc(N3CCCC3)nc12,–,–,47,–,–,37
Cc1ccc(NC(=O)CC2COc3ccccc3O2)cc1 (centres undefined),·,–,–,–,–,·
CC1CCN(C(=O)CN2C(=O)C(C)(C)Oc3ccc(C(=O)NC(C)C)cc32)CC1,–,–,–,–,–,·
COc1ccc(S(=O)(=O)NCC2CCCN(Cc3ccc(O)cc3)C2)cc1 (centres undefined),–,–,–,–,–,·
CCOC(=O)C1CCN(C2CC(=O)N(c3cccc(Cl)c3)C2=O)CC1 (centres undefined),–,–,42,–,–,37
O=C(C1CCN(S(=O)(=O)c2cccc3nsnc23)CC1)N1CCCc2ccccc21,–,–,–,–,–,·
Cc1ccc(C(=O)NCC(=O)NCC(c2cccs2)N(C)C)cc1C (centres undefined),–,–,–,–,–,·
C/C(=N/Nc1ccc([N+](=O)[O-])cc1)c1ccc(C)cc1C,–,–,42.0,–,–,–
CCCOc1ccc(C(=O)NNC(=S)NC(=O)c2cc(-c3ccccc3)nc3ccccc23)cc1,·,–,45,–,–,38
Oc1ccc(/C=N/Nc2cc(N3CCCC3)nc(N3CCCC3)n2)cc1,–,–,–,–,–,·
NC(=O)c1sc2nc(-c3cccs3)ccc2c1N,–,–,–,–,–,·
COc1ccc(/C=C2\SC(=O)N(CC(=O)NCCCn3ccnc3)C2=O)cc1,–,–,–,–,–,·
O=C(CCC(=O)N1CCN(Cc2ccc(F)cc2)CC1)Nc1nnc(C2CCCCC2)s1,–,–,–,–,–,·

# Assay outcomes: PubChem, several laboratories
